Active and inactive are the calls of the source.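 Rule for the calls: active = inhibition at or above 50% relative to wild type and mutant plate controls; inactive = inhibition below 50%.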
Experiment: inhibitors of Chlamydomonas gravitaxis, primary screen, whole organism, Chlamydomonas reinhardtii, WT vs cilia-less mutant, absorbance, 96-well (AID 463189);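 note: 0% = wild type cc124 cells in DMSO and 100% = ciliumless bld1 mutant cells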
Conditions: OD600 absorbance, 2 days, at 10 µM, stronger effect = higher value

| Structure (SMILES) | inhibition |
| --- | --- |
| NC(CCP(=O)(O)O)C(=O)O (stereo not given) | 17.2% (inactive) |
| COc1ccc2c(c[n+](C)c3c4cc5c(cc4ccc23)OCO5)c1OC | 47% (inactive) |
| CCCCCCC(C)(C)c1ccc([C@@H]2C[C@H](O)CC[C@H]2CCCO)c(O)c1 | -3.04% (inactive) |
| C[C@H](N)CN1CCc2ccc(Br)cc21 | -3.37% (inactive) |
| O=[N+]([O-])c1ccc2nc(N3CCNCC3)ccc2c1 | 14.2% (inactive) |
| C=CCN1CCC23c4c5ccc(O)c4O[C@H]2C(=O)CC[C@@]3(O)C1C5 (stereo not given in full) | 4.89% (inactive) |
| C[C@@H]1O[C@@H](O[C@H]2C[C@@H](O)[C@]3(CO)[C@H]4[C@H](O)C[C@]5(C)[C@@H](C6=CC(=O)OC6)CC[C@]5(O)[C@@H]4CC[C@]3(O)C2)[C@H](O)[C@H](O)[C@H]1O | 6.79% (inactive) |
| COc1ccc2c3c1O[C@H]1C(=O)CC[C@@]4(O)C(C2)N(CC2CC2)CCC314 (stereo not given in full) | 3.52% (inactive) |
| Oc1ccc2c3c1O[C@H]1c4oc5ccccc5c4C[C@@]4(O)C(C2)N(CC2CC2)CCC314 (stereo not given in full) | 3.38% (inactive) |
| CC(N)c1cccc(Cl)c1Cl (stereo not given) | -4.86% (inactive) |
| O=C(OC1CCN(CCCl)CC1)C(c1ccccc1)c1ccccc1 | -11.2% (inactive) |
| CN1CCC23CCCC[C@H]2C1Cc1ccc(O)cc13 (stereo not given in full) | -3.02% (inactive) |
| O=C(O)Cc1cnc[nH]1 | 2.27% (inactive) |
| c1ccc2sc(C3(N4CCCCC4)CCCCC3)cc2c1 | -0.941% (inactive) |
| N#CC(=Cc1ccc(O)c(O)c1)C(N)=S | 10.3% (inactive) |
| NC(=O)COc1c(F)cc(SCCNS(=O)(=O)c2ccccc2)cc1F | 4.45% (inactive) |
| C[C@]12N[C@H](Cc3ccccc31)c1ccccc12 | -0.308% (inactive) |
| OCc1cnc[nH]1 | 3.19% (inactive) |
| CCCN(CCC)C1CCc2ccc(O)cc2C1 (stereo not given) | 1.06% (inactive) |
| C[N+](C)(C)CC#CCOC(=O)Nc1cccc(Cl)c1 | 2.56% (inactive) |

Reference: PubChem BioAssay
